# Laboratory results: the supplement of paper PMC6555819
# Columns and labels:
# Assay in all cases: PBM binding z-score (relative to random genomic background probes); higher = stronger binding; sequences stand for … in GC…GCGATTGACAGCGTAGAATGAAGG
# [1] = system: RARb homodimer (NR concentration 270 nM)
# How it was run: (§1)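 Scanned fluorescence from custom Agilent 4×180K protein-binding microarrays was regression-normalized. Binding z-scores use random background probes as reference. Ligand-free nuclear receptor dimers were incubated on the arrays for 1 h and detected with antibodies against each partner (one per run).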
# [2] = system: RARg:RXRa (NR concentration 270 nM, RXRa partner concentration 90 nM)
# How it was run: as §1
# [3] = system: RARg homodimer (NR concentration 270 nM)
# How it was run: as §1
# [4] = system: RXRa DBDmut IVT, anti-RXR (DBD mutation: RXRa K156A/R161A, NR concentration 90 nM)
# How it was run: as §1
# [5] = system: RXRa homodimer (NR concentration 180 nM)
# How it was run: as §1
# [6] = system: THRa:RXRa (NR concentration 90 nM, RXRa partner concentration 90 nM)
# How it was run: as §1
# [7] = system: THRa homodimer (NR concentration 90 nM)
# How it was run: as §1
# [8] = system: VDR homodimer (NR concentration 270 nM)
# How it was run: as §1
Sequence,PBM binding z-score [1],PBM binding z-score [2],PBM binding z-score [3],PBM binding z-score [4],PBM binding z-score [5],PBM binding z-score [6],PBM binding z-score [7],PBM binding z-score [8]
CCGACAGGGGCAAGGTTACCATAACGCACAGCCA,1.43,1.58,1.94,0.0606,1.58,1.37,0.432,0.707
TCTAGTAGGCCAGAGGGTCACTCAAGAGGTACGG,2.95,2.83,2.16,0.571,2.75,1.74,0.0135,0.631
CAAACTAGGTCAAGGTCAAAATCGGTTTGTGCCA,4.77,5.74,6.36,2.64,5.55,4.32,3.13,3.88
CCTGCTAGGTCAATGGTCAGCTATAGCAGCTCGC,3.2,3.54,4.59,1.75,2.21,2.26,0.61,0.24
ACTATTAGTTTACTTAGGGCAACCGATACGACGC,0.74,0.56,1.01,1.17,0.51,1.66,0.312,0.435
CGTACTAGGTCATTGACAGGACAGTGAATAGTAA,2.49,4.45,4.13,2.38,2.6,2.9,0.971,1.45
CCTACTCGGCCAAAGGTCATTGATTCCAATGCTC,4.75,6.07,5.2,1.7,6.26,3.41,1.46,2.63
TCTAGTTGGTGAAAGGTCACACACTCGAAATGCG,4.86,6.24,5.72,1.95,7.42,3.97,2.01,2.58
ATCGAAGGGTCGTGAGGTGAGTATACAGAAAGGC,2.09,3.05,2.55,0.87,3.4,2.84,1.51,0.783
TCAGACAGGTGAGGGTAACTCAGGTACGCAGTCG,0.992,0.551,0.485,0.971,0.746,2.35,0.442,0.115
GCGACTGGGGCCAAGCAGGTTACCATAAGGTTGG,1.2,0.615,0.586,-0.252,0.329,1.3,0.0537,0.051
CCTGCTAGGACATGGTCAGCTAATCTACAGTATG,-0.2,-0.204,0.478,0.385,-0.656,0.568,-0.28,-0.547
ATCGATAGGTCGAGGTGAGTATAGAGAAAGGGAA,1.05,1.68,2.13,-0.314,1.47,1.63,0.0105,-0.206
AGAATGAGGGTATTAAGATCAGGGAATTGCGGTC,0.61,0.0247,0.0754,0.633,0.379,0.534,0.27,0.315
CAAACTAGGTCAAAAGTCAAAGTCGAGCCAACCA,2.64,4.67,4.23,1.61,5.2,2.55,0.407,0.387
TCTAGGTGGTCAAAGGTCACACACTCGAAATGCG,5.07,7.33,6.07,1.85,8.65,4.41,1.74,2.4
GATACAGGGTCAGCTAGACGCCAGAGTATGGAAA,2.32,4.41,4.12,0.957,4.21,2.43,0.221,0.722
TAGCCTACGTCATTGGGCCAGTATAGTACGCATC,-0.397,-0.281,-0.0336,-0.739,-0.232,-0.688,-0.62,-0.718
CCAGACAGGTGAGAACGTAACTCAGCCTCGATTA,0.118,0.404,0.33,0.242,0.378,-0.0328,0.361,0.202

Sequence,PBM binding z-score [1],PBM binding z-score [2],PBM binding z-score [3],PBM binding z-score [4],PBM binding z-score [5],PBM binding z-score [6],PBM binding z-score [7],PBM binding z-score [8]
TAAATGAGGTTAAAGATCAGGGAACGTGGCGTCG,1.22,2.58,1.64,1.2,4.01,3.09,0.733,1.12
GCGACTGGGGCATCAGCAGGGTACCATAACTTAA,0.489,0.0941,0.0483,-0.313,-0.0228,0.147,-0.7,-0.477
CCTGCTAGGCCATGGTCAGCTAATCTACAGTATG,0.329,-0.00744,0.586,0.152,-0.245,-0.0916,-0.719,-0.711
TAGCCTAGGTCATTCGGCCAGTATAGTACGCATC,3.12,3.81,4.13,1.7,2.52,2.66,0.61,1.6
CCGAGTAGGTGATGGGGCATTCAGGCAACGGTGA,0.69,0.024,-0.0731,-0.961,0.074,0.211,-0.0233,-0.306
GCTGCTAGGTCAACTGGTGGTCAGCTAAAGCTCG,3.61,5.52,5.36,1.53,2.88,3.02,0.794,0.0223
TAGCCTAGGTCATGCGGACCAGTATAGTGTCGGC,2.76,3.99,4.25,0.668,3.05,2.84,1.12,-0.0352
CCTACCGGGCCATTCAGAGGTCATTGATCATATG,4.14,4.98,3.36,0.918,3.86,3.65,1.73,4.05
AGTCAAAGTTCACTAGGAAACGTAAGATTCAGCT,3.48,4.86,5.62,3.98,3.71,1.3,-0.55,3.64
CAAACTAGGTCACCGGAAGGTCAAAGCCCGCATG,5.35,8.33,7.37,1.48,6.03,4.42,2.96,3.25
AGAATGAGGTTATACGTAGAGCAGGGAAGAAAGT,0.854,1.69,0.941,1.58,2.1,2.19,0.488,0.731
TCTATTAGTTGAAGGGCACCCGACGAGTCCGTTT,1.26,0.402,0.483,1.77,0.846,0.413,0.444,1.93
CCTAGTTGGTCAGGAGGTCACACACCGGATATGA,4.56,5.11,4.78,0.706,4.83,3.61,2.6,2.82
AGAACGAGGGCACGCTCAGTTGATAGCAGAGTAG,1.02,1.9,2.25,1.94,1.28,1.82,-0.0296,0.752
GATACAGGGTCAAGCCCAGAGTACGCGTATTGAT,3.52,5.73,5.47,2.9,6.59,3.45,0.87,2.39
ATCCCTAGGTAACCAAGTTCAGTGAATGCCGAAC,1.97,0.484,0.374,0.841,0.841,1.79,1.02,2.77
GCAACTGGGGCAAAGCAGGTTACCATAAGGTTGG,1.27,0.563,0.56,-0.0375,0.648,2.78,0.101,-0.248
TCTGCTAGGTCAACGATGGTCCGCTAATCTGCTA,2.94,3.75,4.7,1.2,2.3,2.56,0.713,-0.413
GCTATTATTTGAAAGGGCAACCGAATGATTCTCG,2.11,1.12,1.27,0.947,1.03,0.568,0.3,0.995

Sequence,PBM binding z-score [1],PBM binding z-score [2],PBM binding z-score [3],PBM binding z-score [4],PBM binding z-score [5],PBM binding z-score [6],PBM binding z-score [7],PBM binding z-score [8]
CAAACTAGGTCAAAGGGCAAAGTCGAGCCAACCA,3.81,6.04,5.28,1.76,7.35,3.56,0.847,1.06
CCAGACAGGTAAGAAGGTAACTCAGCCTCGATTA,-0.0494,0.201,0.207,-0.00945,0.0209,0.0122,0.113,-0.0609
AGAATGAGGTTAAGATCACGGAAACAGAATACAT,0.84,2.33,1.81,0.924,2.92,2.47,0.742,0.686
TAGCCTAGGTCATTCAGGGGCCGGTATAGAAAGC,2.86,5.32,4.21,1.88,3.01,3.42,0.635,1.53
CGAACTAGGTCTTCCAGGACAGTGAATACATTGA,0.194,0.154,0.415,0.373,-0.0434,1.71,0.787,0.0101
AATACAGGTTCATCGTAGGCCAGAGTACGCACAG,1.46,2.54,1.39,4.66,3.17,3.66,0.0172,5.45
CCAGACAGGTGAAACGTAACTCAGTCTGGTACGC,0.0638,0.203,0.432,0.0553,0.53,-0.118,-0.567,-0.448
TATCCTAGGTCATGCGGGCCAGTATAGTGTCGGC,3.12,4.06,4.98,1.6,3.59,3.43,1.91,1.29
TCGAGTAGGTTAGGGGCATTCATAATGGCGTCGA,0.847,0.406,0.583,0.422,0.801,0.804,0.251,0.868
TCATATAGGTAAACAGGTGATAGTCCGTAAGTTA,0.338,0.509,0.323,1.35,0.949,0.375,0.179,0.482
ATATGTAGGTTAAGGGTCAATCAGGTTGGTTCGC,3.94,4.94,3.82,1.7,5.96,3.45,1.54,3.33
TCATATAGGTAAAAGGCGAAAGTCGGTGTGGTAA,-0.139,0.0161,-0.195,1.51,0.665,-0.0856,-0.0858,0.0813
GTACCAAGGTGATTAGGTCGTTGATGAGTAGGCG,1.06,0.806,0.66,0.0245,0.805,1.49,1.03,0.631
GTACCAAGGTGAATAGGTCGGTGATGAGTAGGCG,1.58,1.83,1.21,-0.398,1.14,1.57,0.522,0.177
GGCACGAGGGCAAGTTGATAGCAGAGTTTGATGG,1.6,1.91,2.12,2.06,1.17,1.23,0.0135,1.58
ACTAGTTGGTCAGCTGAGGCCACACACAATTCGG,1.35,0.493,1.14,0.0642,0.0882,3.64,1.45,0.0276
TCATATAGGTAATACAGGTGAAAGTGGGCATCTA,0.844,0.777,0.705,2.06,1.3,0.901,0.52,0.577
CGTCCAAGGTCAAGGTCTGTGAAAGAGACTCGAA,3.88,6.09,6.55,3.21,5.2,3.83,2.46,1.78
